# FMDV inh = foot and mouth disease virus antiviral activity; FMDV antiviral cell-based qHTS; Potency, µM (titrated, usually from 57.9 µM), for the others: top-dose activity change, negative = inhibition, hits mostly inhibitors; 410,000 compounds, 1.2% hits; AID 1159524; calls by dose curve; tested in HEK293T cells; also: read-out not given here; potency is read from the fitted curve at half-maximal effect; % is scaled to controls: 0 for no effect and ±100 for the full control effect; nearly all actives have a fitted effect of over 45% in size
# MARV entry inh = inhibitors of Marburg virus binding or cell entry; Marburg virus pseudotyped entry inhibition, cell reporter; Potency, µM (top dose mostly 37.8 µM), inactives show at the highest dose activity change, negative = inhibition, most hits filed as inhibitors; 300,000 compounds, 1.8% hits; calls by dose curve; tested in HEK293 cells; also: potency is read from the fitted curve at half-maximal effect; % is scaled to controls: 0 for no effect and ±100 for the full control effect
# Cycloheximide cs = counter-screen for Shiga toxin inhibitors: cycloheximide protein synthesis inhibition; cell reporter, cycloheximide protein synthesis inhibition counterscreen; max response, %; 300,000 compounds, 12% hits; in the data active = max response mostly above about 13%, no sharp cut-off; inactive = mostly below about 14%; also: read at 38.3 µM for the half of the compounds with a filed dose; 0% is about no effect
# LASV entry inh = blocks Lassa virus binding to or entry into cells | Lassa virus pseudotype entry inhibition, cell reporter | Potency, µM (titrated, usually from 37.9 µM), inactives show at the top dose activity change, negative = inhibition, usual class: inhibitors | 300,000 compounds, 1.2% hits | AID 540256; calls by dose curve; tested in HEK293 cells; also: potency is read from the fitted curve at half-maximal effect; % is scaled to controls: 0 for no effect and ±100 for the full control effect; nearly all actives have a fitted effect of over 50% in size
# HCV inhibitor = inhibitors of hepatitis C virus infection | Huh7.5.1 HCVcc-Cre infection, luciferase reporter, 44 h | Potency, µM (doses to about 41.8 µM), for inactives: top-dose activity change, negative = inhibition, usual class: inhibitors | 340,000 compounds, 3.4% hits | AID 651820; active = well fitted inhibition curve with a large enough effect; inconclusive = small, poorly fitted or top-dose-only effect, or another doubt; inactive = no such curve, though single readings can be large or run the other way; also: potency is read from the fitted curve at half-maximal effect; % is scaled to controls: 0 for no effect and ±100 for the full control effect
#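 After 44 h co-culture of compound, cells and HCVcc-Cre (~0.5 moi), substrate is added for 15 min at room temperature and luciferase measured over 15 sec. Cells were seeded at 1,000/well and pre-cultured 4 h.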
# Shiga inhibitor = inhibitors of Shiga toxin in Vero cells; 290,000 compounds, 9.2% hits; inhibition, % at 38.7 µM; Vero cells, Shiga toxin protein synthesis inhibition reporter; AID 2315; in the data active = inhibition mostly above about 28%, no sharp cut-off; inactive = mostly below about 43%; also: 0% is about no effect
# * hit, by the source's call; ? = inconclusive; . = no result shown; [ ] = remark or other dose. Most compounds without a hit are left out; they make up all but 13% or so of the library.
SMILES,FMDV inh,MARV entry inh,Cycloheximide cs,LASV entry inh,HCV inhibitor,Shiga inhibitor
CCOC(=O)Nc1ccc2nc(-c3cscn3)[nH]c2c1,25%,.,.,.,.,.
COc1ccc2c(c1)C(c1ccc([N+](=O)[O-])cc1)=NNC(c1ccco1)=N2,.,?,-2,-23%,?,3
COc1cccc(NC(=O)CN(C)C(=O)c2ccc(NS(=O)(=O)c3ccc(F)cc3)cc2)c1,-15%,.,.,.,0%,.
CCOC(=O)N1CCN(C(=O)C(C)N(c2ccc(Oc3ccccc3)cc2)S(C)(=O)=O)CC1 (stereo not drawn),?,-26%,-1,-28%,?,-2
COc1cc(NS(=O)(=O)c2ccc3c(c2)oc(=O)n3C)cc(OC)c1OC,-24%,.,-6,.,10µM*,-5
CCN(c1cc(C)cc(C)c1)S(=O)(=O)c1nnc(NC(=O)c2cccs2)s1,4%,.,.,?,.,.
COc1cc(CN(C)Cc2cc(=O)oc3cc(C)c(Cl)cc23)ccc1OC(F)F,?,?,22,?,10µM*,50*
COC(=O)[C@@]1(Cc2ccccc2)[C@H]2C(=O)N(Cc3ccccc3)C(=O)[C@H]2[C@H]2CN=C(SCc3ccccc3)N21,0%,.,.,.,-17%[8.37 µM],.
CSc1ccccc1OCc1cc(C(=O)NCc2csc(C(C)C)n2)no1,-4%,-26%[46.1 µM],17*,-8%[46.1 µM],-12%,15
CSc1nc(Cl)c(Br)c(N2CC2)n1,2%,13%[46.1 µM],.,1%[46.1 µM],-17%,.
CCOC(=O)C1=C(C)C(c2ccc(OC)cc2)NC(=S)N1 (stereo not drawn),-21%,-8%,5,5%,-2%,17
CN(C(=O)C1CCOC1)c1nnc(-c2ccccn2)s1 (stereo not drawn),43%,9%,30*,?,-2%,86*
CC(C)(C)C(=O)NC(=S)Nc1ccc(Cl)c(C(=O)O)c1,0%,?,7,-2%[46.1 µM],2%,26
CC(=O)NCc1ccc(-c2nc3ccccc3s2)cc1,9%,?,39*,?,-29%,58*
CC(=O)Nc1cccc(/C(C)=N/NC(=S)NC(C)C)c1,-10%,-17%,28*,?,?,67*
CCOC(=O)CNC(=O)c1ccc(OCC(F)(F)F)cc1,48%,.,28*,.,5%,82*
O=C(COC(=O)c1ccccc1Cl)Nc1nccs1,.,15%,11*,6%,12%,18
COc1ccc(NC(=O)C2C3CCC4C(CCC32)C4(Cl)Cl)cc1 (stereo not drawn),-7%,15%,-6,-8%,35%,-2
CCOC(=O)c1ccc(NC(=O)CSc2nccn2C)cc1,47%,-6%,39*,?,0%,61
Cc1cc(C)c2nc(N(CCCN(C)C)C(=O)C3=COCCO3)sc2c1,0%,20µM*,.,?,32µM*,.
CS(=O)(=O)N(Cc1ccccc1)c1ccccn1,2%,15%,-4,7%,-3%,-1
c1ccc(-c2cc3nccc(-c4ccccn4)n3n2)cc1,13%,?,45*,?,?,94*
COc1ccc(-c2cnc(N)nc2-c2ccc(OC)cc2)cc1,?,.,-2,.,?,2
Cc1ccc2c(c1)C(O)(CC(=O)c1ccc(C)s1)C(=O)N2 (stereo not drawn),6%,29%,1,14%,8%,13
O=C(NC1CCCN(CCc2ccccc2)C1)c1c(F)cccc1F (stereo not drawn),-13%,.,1,.,-1%,2
SMILES,FMDV inh,MARV entry inh,Cycloheximide cs,LASV entry inh,HCV inhibitor,Shiga inhibitor
CC1CC(O)(CC(O)(c2ccccc2)c2ccccc2)C(C)CN1C (stereo not drawn),-4%,.,-4,.,-29%,-6
COc1cc2c(cc1OC)C(c1ccccc1)N(C(=O)CCl)CC2 (stereo not drawn),7.1µM*,?,-1,?,-14%,-21
O=C(NCC(=O)N1CCCCCCC1)c1ccc(Cl)cc1,30%,.,.,.,13%,.
CCn1c(SCC(=O)N/N=C/c2ccccc2OCC(=O)O)nnc1-c1ccc(OC)cc1,-3%,29%[46.1 µM],0,3%,4%,18
Clc1cccc(Nc2ncnc3c2cnn3-c2ccccc2)c1,3%,.,40*,.,11µM*,45*
CC(C)c1ccc2c(c1)C(c1ccc(N3CCOCC3)cc1)=NNC(c1cccs1)=N2,59%,2%,45*,19%,?,54
CCN1CCN(C(=O)/C=C/c2c(F)cccc2Cl)CC1,-5%,?,10,-2%,2%,15*
Oc1cccc(/C=C/c2ccc3cccc(O)c3n2)c1,-51%,?,37*,?,?,128*
CCOC(=O)c1[nH]c2ccccc2c1NC(=O)C(C)(C)C,0%,.,-1,.,-19%,-1
CCCOc1ccc2oc(=O)c3c(c2c1)CCCN3C(=O)CN1CCc2ccccc2C1,-18%,?,1,?,?,-14
O=C(COC(=O)CCNS(=O)(=O)c1ccccc1)NC(=O)Cc1ccccc1,9%,.,.,.,2%,.
Cc1cccc(C)c1N1C(=O)c2ccccc2NC(=O)C1C(=O)NCCOc1ccccc1 (stereo not drawn),-19%,.,.,.,.,.
CC[C@@H](C)[C@@H](N)C1=N[C@H](C(=O)N[C@@H](CC(C)C)C(=O)N[C@@H](CCC(=O)O)C(=O)N[C@@H](C(=O)N[C@@H]2CCCCNC(=O)[C@@H](CC(N)=O)NC(=O)[C@@H](CC(=O)O)NC(=O)[C@@H](Cc3cnc[nH]3)NC(=O)[C@@H](Cc3ccccc3)NC(=O)[C@@H]([C@H](C)CC)NC(=O)[C@@H](CCCN)NC2=O)[C@@H](C)CC)CS1,-8%,.,.,.,.,.
O=C1C2C3C=CC(CC3)C2C(=O)N1c1ccc(Cl)cc1 (stereo not drawn),-2%,.,-1,.,-17%,.
COc1ccc(N2CCN(C(=O)c3cn(C4CCCC4)c(=O)c4c3c3ccccc3n4C)CC2)cc1,16%,8.9µM*,-6,?,?,-24
COc1ccc(OCC(=O)Nc2ccc(N3CCOCC3)c(Cl)c2)cc1,?,-2%,-3,-9%,10µM*,-7
O=C(Nc1ccccc1N1CCN(C(=O)c2ccccc2)CC1)c1ccc(Cl)cc1,-23%,?,1,?,?,29
CCCNC(=O)N1C2=NC(C(=O)OC)=C(C(=O)OC)[C@@H]3N(Cc4ccccc4)c4ccccc4[C@]23C[C@H]1CO,-23%,.,.,.,?,.
Nc1ccc(-c2nc3ncccc3o2)c(O)c1,64%,.,21*,.,-26%,69*
O=C(Nc1nnc(-c2ccco2)o1)c1ccc([N+](=O)[O-])s1,21%,?,-2,?,8.9µM*,31
Cn1ccs/c1=N\C(=O)Nc1ccccc1,48%,.,66*,.,16%,75*
COc1cccc(-c2nnn(CC(=O)O)n2)c1,14%,4%,2,?,16%,-6
Cc1cc(C(=O)COc2cccnc2[N+](=O)[O-])c(C)n1-c1ccccc1,-7%,?,59*,4.6µM*,-8%,56*
Cc1cn([C@H]2C[C@H](O)[C@@H](CNCc3cnc(N4CCOCC4)nc3)O2)c(=O)[nH]c1=O,-3%,.,.,.,.,.
CCCCC(=O)NC(c1cccs1)c1cc(Cl)c2cccnc2c1O (stereo not drawn),-16%,.,-3,.,2.2µM*,-4
Cc1cc2nc(SCC(=O)Nc3ccccc3C(=O)O)[nH]c2cc1C,35%,25%[46.1 µM],15,?,9%,38*
CNc1ccc(Br)cc(C(=O)/C=C/c2cccc(OC)c2)c1=O,?,?,13*,?,11µM*,-35

# Screens: PubChem BioAssay, National Center for Advancing Translational Sciences (NCATS)
